PubChem BioAssay (EPA / NIEHS)
Calls of active or inactive are those of the source. How the source made its calls: active means hit-call score of the fitted dose curve at least 0.9, where 1 is the maximum; inactive means score below 0.9.

Each molecule was assayed on urokinase plasminogen activator (uPA), PLAU (gene 5328) (assay: BSK_BE3C_uPA: BioMAP Diversity Plus: BE3C Assay for urokinase plasminogen activator (uPA) Biomarker Activity (AID 2283038;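 on outcome: uPA read one day after compound addition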)). Conditions: primary human bronchial epithelial cells; actives raise or lower the signal.
Procedure: BSK_BE3C is a cell-based, multiplexed-readout assay that uses bronchial epithelial cell, a human lung primary cell, with measurements taken at 24 hours after chemical dosing in a 96-well plate.BSK_BE3CA is an assay component measured in the BSK_BE3C assay. It measures uPA antibody related to regulation of gene expression using ELISA technology.Data from the assay component BSK_BE3CA was analyzed into 1 assay endpoint. This assay endpoint, BSK_BE3CA, was analyzed with bidirectional fitting relative to DMSO as the negative control and baseline of activity. Using a type of binding reporter, gain or loss-of-signal activity can be used to understand changes in the signaling as they relate to the gene PLAU. Furthermore, this assay endpoint can be referred to as a primary readout, because this assay has produced multiple assay endpoints where this one serves a signaling function. To generalize the intended target to other relatable targets, this assay endpoint is annotated to the protease intended target family, where the subfamily is serine protease.
The levels of cell surface (or secreted, indicated by the prefix "s") biomarker endpoints were measured by ELISA. Overt cytotoxicity to cells in confluent adherent cultures (all systems other than the BT system) was assessed by measuring total protein levels using sulforhodamine B (SRB) staining in parallel cultures at the time of biomarker measurements, indicated as SRB endpoints. For proliferation assays for adherent cell types, individual cell types are cultured at sub-confluence and relative cell numbers quantified by SRB staining at time points optimized for each system (48 h: 3C and CASM3C systems; 72 h: BT and HDF3CGF systems; 96 h: SAg system). SRB was performed by staining cells with 0.1% SRB after fixation with 10% TCA and reading wells at 560 nm.Viability and proliferation of PBMC (T cells) was quantified by Alamar Blue reduction for the SAg and BT systems. For PBMC viability (referred to as PBMC Cytotoxicity within the assay endpoint names), cells were plated (75,000/well in a 96-well plate) and then chemical samples added for 1 h before addition of activators, SEB and TSST-1 (20 ng/mL final concentration each). Cells were incubated for 90 h. Then, Alamar Blue (20 uL/well) (Invitrogen, Cat DAL1100) was added for 6 h, and the plates were read with a fluorescence microplate reader at 546/580 nm (excitation/emission). For PBMC proliferation, cells were plated and activated as above but incubated for only 16 h prior to addition of Alamar Blue. Plates were read after 6 h.

Row | SMILES | AC50 | outcome
1 | O=C1C=CC(=O)c2ccccc21 | 4.36 µM (active) | –
2 | CC(C)=CC1C(C(=O)OCc2cccc(Oc3ccccc3)c2)C1(C)C (stereo not given) | – | inactive
3 | CC(C)N(C(=O)CCl)c1ccccc1 | – | inactive
4 | CCCCN(CCCC)C(=S)[S-].CCCCN(CCCC)C(=S)[S-].[Ni+2] | – | inactive
5 | Cc1cc(Cl)ccc1N | – | inactive
6 | CN(C)C(=S)S | 30.2 µM (active) | –
7 | O=C(CCl)NCO | – | inactive
8 | Clc1cccc(Cl)c1Cl | – | inactive
9 | NC(=O)CCl | – | inactive
10 | O=[N+]([O-])c1cccc2ccccc12 | – | inactive
11 | CC(C)(COCC1CO1)COCC1CO1 (stereo not given) | – | inactive
12 | Nc1c(Oc2ccccc2)cc(O)c2c1C(=O)c1ccccc1C2=O | – | inactive
13 | Oc1ccc(Cc2ccc(O)cc2)cc1 | – | inactive
14 | O=C(O)COc1cc(Cl)c(Cl)cc1Cl | – | inactive
15 | COc1ccccc1N | – | inactive
16 | CCOC(=O)CCN(SN(C)C(=O)Oc1cccc2c1OC(C)(C)C2)C(C)C | – | inactive
17 | CCOC(=O)C(SP(=S)(OC)OC)c1ccccc1 (stereo not given) | – | inactive
18 | CCOP(=S)(OCC)SCS(=O)(=O)C(C)(C)C | – | inactive
19 | Oc1c(Br)cc(Br)cc1Br | – | inactive
20 | c1ccc2sc(SNC3CCCCC3)nc2c1 | – | inactive

Row | SMILES | AC50 | outcome
21 | [Cl][Sn]([c]1ccccc1)([c]1ccccc1)[c]1ccccc1 | 0.27 µM (active) | –
22 | O=[N+]([O-])c1ccc(Nc2ccccc2)cc1 | – | inactive
23 | O=S(=O)(C(Cl)(Cl)Cl)C(Cl)(Cl)Cl | 5.31 µM (active) | –
24 | CCOP(=O)(OCC)SCCSCC | – | inactive
25 | CCN(CC)C(=O)C(Cl)=C(C)OP(=O)(OC)OC | – | inactive
26 | Cc1cc(C(C)(C)c2ccc(O)c(C)c2)ccc1O | – | inactive
27 | CCCCCCCCCCCCN(C)C | – | inactive
28 | Cc1cc(Cl)ccc1OC(C)C(=O)O (stereo not given) | – | inactive
29 | CC(C=O)Cc1ccc2c(c1)OCO2 (stereo not given) | – | inactive
30 | CCCCOC(=O)COC(=O)c1ccccc1C(=O)OCCCC | – | inactive
31 | O=C(O)C1(c2ccc3c(c2)OC[C@H](Cc2ccc(-c4ccccc4)cc2)[C@H]3O)CCCC1 | 13.8 µM (active) | –
32 | Oc1c(Cl)cc(Cl)cc1Cl | – | inactive
33 | O=c1oc2ccccc2c(O)c1C(CC(O)c1ccc(-c2ccc(Br)cc2)cc1)c1ccccc1 (stereo not given) | 5.29 µM (active) | –
34 | N#CCCC(Br)(C#N)CBr (stereo not given) | 20 µM (active) | –
35 | OC(Cc1ccccc1Cl)(Cn1[nH]cnc1=S)C1(Cl)CC1 (stereo not given) | 20 µM (active) | –
36 | N#Cc1cccnc1 | – | inactive
37 | OCCCCO | – | inactive
38 | CC(C)(C)c1ccccc1O | – | inactive
39 | C=CC(Cl)CCl (stereo not given) | – | inactive
40 | O=C(N[C@H]1CN2CCC1CC2)c1ccc2c(c1)OCCO2 | – | inactive
